MEKK3 PB1 HTS = raises or lowers MEK5 binding to the human MEKK3 PB1 domain; AID 1529; binding response (% of control), % at 10 µM; 290,000 tested, 1.4% active; bead-based flow cytometry, Alexa488-MEK5 binding to MEKK3; actives lie on both sides; 0 = blocked by unlabeled MEK5, 100 = vehicle;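 active = binding response more than 3 SD above or below the average of its plate-row segment, actives on both sides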;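 also: Alexa488 bead fluorescence after subtracting the streptavidin-only scavenger bead signal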
Target sequence (Q99759 whole entry, looked up, the tested form may be a part): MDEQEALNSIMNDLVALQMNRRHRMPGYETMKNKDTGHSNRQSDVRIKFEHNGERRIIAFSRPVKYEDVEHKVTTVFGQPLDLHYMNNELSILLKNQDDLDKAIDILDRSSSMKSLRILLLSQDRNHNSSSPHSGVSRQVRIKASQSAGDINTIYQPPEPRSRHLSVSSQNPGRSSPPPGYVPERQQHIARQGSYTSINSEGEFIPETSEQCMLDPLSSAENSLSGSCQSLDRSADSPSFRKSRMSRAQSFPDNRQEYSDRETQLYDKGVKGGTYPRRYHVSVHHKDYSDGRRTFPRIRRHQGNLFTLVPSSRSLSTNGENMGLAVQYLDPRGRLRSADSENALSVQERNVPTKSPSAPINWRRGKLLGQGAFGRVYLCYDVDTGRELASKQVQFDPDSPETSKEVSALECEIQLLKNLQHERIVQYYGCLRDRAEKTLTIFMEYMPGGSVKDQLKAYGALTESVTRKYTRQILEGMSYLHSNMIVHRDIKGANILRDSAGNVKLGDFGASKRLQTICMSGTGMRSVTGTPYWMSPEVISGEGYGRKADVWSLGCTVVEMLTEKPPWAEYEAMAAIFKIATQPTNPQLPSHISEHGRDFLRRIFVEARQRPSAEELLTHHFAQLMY
MEKK2 mut-MEK5 = signal of MEK5 binding to mutant human MEKK2 PB1 domain; bead flow cytometry, Alexa488-MEK5 binding to MEKK2 mutant; percent response, % at 10 µM; 290,000 tested, 0.35% active; in the data active = percent response above about 24%, passing the limit was not always enough
MEKK2 WT-MEK5 = raises or lowers MEK5 binding to wildtype human MEKK2 PB1 domain; binding response (% of control), % at 10 µM; bead flow cytometry, Alexa488-MEK5 binding to MEKK2 WT; actives lie on both sides; 290,000 tested, 1.1% active; AID 1531; Q9Y2U5; in the data active = binding response below about 67% or above about 130%
Arbovirus anti = arbovirus infection inhibition; arbovirus infection cell-based antiviral screen; inhibition, % at 10 µM; 200,000 tested, 0.37% active; AID 1251; in the data active = inhibition above about 30%
Pf gametocyte = inhibitors of late stage P. falciparum gametocyte viability; inhibition, % at 10.9 µM; P. falciparum stage V gametocytes, ATP luminescence, 24 h; 150,000 tested, 0.065% active;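 active = inhibition above the mean plus 3 SD of compounds within the control limits, set per campaign, cut at about 38% in these data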
MEKK2wt confirm = raises or lowers MEK5 binding to wildtype human MEKK2, retest; shares compounds with MEKK3 PB1 HTS; bead flow cytometry, Alexa488-MEK5 binding to MEKK2 WT; actives lie on both sides; binding response (% of control), % at 10 µM; 5,900 tested, 2.4% active; in the data active = binding response below about 16% or above about 210%; inactive = in between
MEKK2mut-MEK5 = signal of MEK5 binding to mutant human MEKK2, retest. bead flow cytometry, Alexa488-MEK5 binding to MEKK2 mutant. 5,900 tested, 2% active. percent response, % at 10 µM. shares compounds with MEKK3 PB1 HTS; in the data active = percent response mostly above about 71%, no sharp cut-off; inactive = mostly below about 38%;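 also: higher means compound restores mutant binding toward wildtype level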
MEKK3 confirm = confirmation of inhibitors of MEK5 binding to human MEKK3; 5,900 tested, 1.8% active; shares compounds with MEKK3 PB1 HTS; binding response (% of control), % at 10 µM; AID 1894; bead flow cytometry, Alexa488-MEK5 binding to MEKK3; hits give low values;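 active = binding response below 72% of control, or above a set upper limit, though filed actives all read lower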;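 also: lower values mean stronger disruption of MEK5 binding to MEKK3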
Of the large screens only hits and unclear results are named; the others gave an inactive call (follow-up assays come after a bar, where shown); [ ] = remark or other dose. Rows were chosen to be rich in hits. Some 2.4% of all compounds tested hit in one or more screens of this group.

Cc1nc(NCc2ccco2)c2c3c(sc2n1)CCC3	none
CC/C(=C(\c1ccc(O)cc1)c1ccc(OCCN(C)C)cc1)c1ccccc1	MEKK2 WT-MEK5 180 (no result: Pf gametocyte) | MEKK2wt confirm inactive | MEKK2mut-MEK5 inactive | MEKK3 confirm inactive
Cc1ccc(OCC(O)Cn2c3ccccc3c3ccccc32)cc1 (centres undefined)	none (no result: Pf gametocyte)
COc1ccccc1C(=O)Nc1ccc2c(c1)nc(CN1CCN(C(C)=O)CC1)n2C	MEKK3 PB1 HTS 67[inhibitor] | MEKK2wt confirm inactive | MEKK2mut-MEK5 inactive | MEKK3 confirm inactive
Cc1ccc(NC(=S)N2CCN(S(=O)(=O)c3ccc(C)cc3)CC2)cc1	none (no result: Arbovirus anti, Pf gametocyte)
CCOc1ccc(-n2c(=O)c3sccc3n(Cc3ccc(C)cc3)c2=O)cc1	none
COC/C=C/C1=CC2=CC(=O)C(C)(OC(=O)c3cnc4ccccc4n3)C(=O)C2=CN1CC(C)C (centres undefined)	MEKK3 PB1 HTS 80[inhibitor] (no result: Arbovirus anti, Pf gametocyte) | MEKK2wt confirm inactive | MEKK2mut-MEK5 inactive | MEKK3 confirm inactive
N/C(=C\C(=O)c1cc(Cl)ccc1O)C(Cl)(Cl)Cl	MEKK2 WT-MEK5 -3.0 (no result: Arbovirus anti)
CCCC(c1nnnn1CCOC)N1CCN(Cc2ccccc2)CC1 (centres undefined)	none
COCC(=O)N1CCC(Oc2ccc(C(=O)NCCc3ccncc3)cc2)CC1	MEKK3 PB1 HTS 128, MEKK2 mut-MEK5 active, MEKK2 WT-MEK5 610 | MEKK2wt confirm inactive | MEKK2mut-MEK5 inactive | MEKK3 confirm inactive
O=C(Nc1nc2ccccc2[nH]1)c1cccc(F)c1	none (no result: Arbovirus anti, Pf gametocyte)
CCn1cc(C(=O)NCc2ccc3c(c2)OCO3)c(=O)c2cc(F)c(N3CCN(C)CC3)cc21	MEKK2 WT-MEK5 138 (no result: Pf gametocyte) | MEKK2wt confirm inactive | MEKK2mut-MEK5 inactive | MEKK3 confirm inactive
CCC(C)N1C(=O)CN(C2CCCCCC2)C(=O)C1c1ccccc1F (centres undefined)	none
CC(=Nc1ccccc1)C1=C(O)CC(C)(C)CC1=O	none (no result: Pf gametocyte)
O=C1C(Cl)=C(N2CCCCC2)C(=O)C(Cl)=C1c1cnc(N2CCCCC2)s1	MEKK3 PB1 HTS 62[inhibitor], MEKK2 WT-MEK5 60[inhibitor] (no result: Pf gametocyte) | MEKK2wt confirm inactive | MEKK2mut-MEK5 inactive | MEKK3 confirm inactive
COc1ccc(CCN(C)C(=O)CSc2nnnn2C)cc1OC	none
O=C1NC(=S)S/C1=C\c1cc2ccccc2nc1N1CCCCC1	none (no result: Arbovirus anti)
O=C(N/N=C/C=C/c1ccccc1[N+](=O)[O-])c1cc(-c2cccnc2)nc2ccccc12	MEKK3 PB1 HTS 65[inhibitor] | MEKK2wt confirm inactive | MEKK2mut-MEK5 inactive | MEKK3 confirm inactive
COC(=O)CSC1=C(C#N)C(c2ccccc2)CC(=O)N1 (centres undefined)	MEKK3 PB1 HTS 2.0[inhibitor], MEKK2 WT-MEK5 -2.0[inhibitor] | MEKK2wt confirm inactive | MEKK2mut-MEK5 inactive | MEKK3 confirm inactive
Cc1ccc(C(C(=O)NC2CCCCC2)N(C(=O)Cc2c[nH]c3ccccc23)c2ccccc2C)o1 (centres undefined)	MEKK3 PB1 HTS 128 | MEKK2wt confirm inactive | MEKK2mut-MEK5 inactive | MEKK3 confirm inactive
CCC(=O)Nc1nnc(SCc2ccc(F)cc2)s1	MEKK3 PB1 HTS 2.0[inhibitor], MEKK2 WT-MEK5 3.0[inhibitor] | MEKK2wt confirm inactive | MEKK2mut-MEK5 inactive | MEKK3 confirm inactive
Cc1cc2nccc(-c3ccc(Cl)c([N+](=O)[O-])c3)n2n1	none (no result: Pf gametocyte)
O=C(Cc1cccc2ccccc12)Nc1ccccc1	none (no result: MEKK3 PB1 HTS, MEKK2 mut-MEK5, MEKK2 WT-MEK5, Arbovirus anti)
COc1ccc2c(c1)nc(SCC(C)O)n2C (centres undefined)	MEKK3 PB1 HTS 132 | MEKK2wt confirm inactive | MEKK2mut-MEK5 inactive | MEKK3 confirm inactive
CCN(CC)CCOc1ccc(/C(=C(/Cl)c2ccccc2)c2ccccc2)cc1	MEKK2 mut-MEK5 26, MEKK2 WT-MEK5 179 (no result: Pf gametocyte) | MEKK2wt confirm inactive | MEKK2mut-MEK5 inactive | MEKK3 confirm inactive
CCN(CC)CCC(c1ccc(N(C)C)cc1)c1c(O)cc(OC)cc1OC (centres undefined)	MEKK2 WT-MEK5 138 (no result: Arbovirus anti, Pf gametocyte) | MEKK2wt confirm inactive | MEKK2mut-MEK5 inactive | MEKK3 confirm inactive
CN(C)CCN(C(=O)c1ccc2ccccc2c1)c1nc2cc3c(cc2s1)OCCO3	none (no result: Arbovirus anti, Pf gametocyte)
CCCC(=O)Nc1cc(OC)c(C(=O)OC)cc1Cl	none (no result: Pf gametocyte)
COc1ccccc1/C=C/C1=NC(=C\C=C/c2ccccc2)/C(=O)O1	none
Cc1csc(SCC(=O)Nc2sccc2C(N)=O)n1	MEKK3 PB1 HTS 2.0[inhibitor], MEKK2 WT-MEK5 1.0[inhibitor] | MEKK2wt confirm inactive | MEKK2mut-MEK5 inactive | MEKK3 confirm inactive
O=C(/C=C/c1ccc(F)cc1)Nc1nc2ccccc2[nH]1	MEKK3 PB1 HTS 208 (no result: Pf gametocyte)
C=CCSC1=C(C#N)C(c2ccccc2OC)CC(=O)N1 (centres undefined)	none
Cc1cc(Cl)ccc1OCC(=O)Nn1c(C)ccc1C	MEKK3 PB1 HTS 128 (no result: Pf gametocyte) | MEKK2wt confirm inactive | MEKK2mut-MEK5 inactive | MEKK3 confirm inactive
COc1ccc(CNC(=O)CN(c2ccccc2)S(=O)(=O)N(C)C)cc1	none
O=C(Nc1ccc(S(=O)(=O)Nc2ncccn2)cc1)c1ccc(N2CCCC2=O)cc1	none (no result: Arbovirus anti)
O=C(C1CCC(=O)N(C2CC2)C1)N1CCC(Oc2cccc(C(F)(F)F)c2)CC1 (centres undefined)	none (no result: Arbovirus anti, Pf gametocyte)
COc1ccc(C[C@H]2CN3C(=NC[C@@H]3Cc3ccccc3)N2CCNC(=O)CCC2CCCCC2)cc1	MEKK2 WT-MEK5 179 | MEKK2wt confirm inactive | MEKK2mut-MEK5 inactive | MEKK3 confirm inactive
CCOc1ccc(Nc2nc(Cl)nc(NCCO)n2)cc1	MEKK3 PB1 HTS 131.0 | MEKK2wt confirm inactive | MEKK2mut-MEK5 inactive | MEKK3 confirm inactive
Clc1ccccc1-c1nc2ccccc2c2nc3ccccc3n12	MEKK3 PB1 HTS 134 | MEKK2wt confirm inactive | MEKK2mut-MEK5 inactive | MEKK3 confirm inactive
Cc1ccccc1-n1c(SCC(=O)N/N=C/C=C/c2ccccc2[N+](=O)[O-])nc2ccccc2c1=O	MEKK3 PB1 HTS 134 | MEKK2wt confirm inactive | MEKK2mut-MEK5 inactive | MEKK3 confirm inactive
COc1ccc(Nc2nc(N)c([N+](=O)[O-])c(NC3CCCCC3)n2)cc1	none (no result: Arbovirus anti, Pf gametocyte)
Cc1nc(N2CCOCC2)sc1C=O	none
CCc1cc2c(Nc3ccc(O)cc3)nc(C)nc2s1	none (no result: Arbovirus anti)
FC(F)(F)c1nnc2ccc(Sc3ccccn3)nn12	MEKK3 PB1 HTS 1.0[inhibitor] (no result: MEKK2 WT-MEK5) | MEKK2wt confirm inactive | MEKK2mut-MEK5 inactive | MEKK3 confirm inactive
CC(=O)c1cccc(NC(=O)N2CCCC2C(=O)Nc2ccc3c(c2)OCO3)c1 (centres undefined)	none
CCCCOc1ccc(CSCCN)cc1Cl	MEKK3 PB1 HTS 128, MEKK2 WT-MEK5 169 (no result: Arbovirus anti) | MEKK2wt confirm inactive | MEKK2mut-MEK5 inactive | MEKK3 confirm inactive
